Data: the supplement of paper PMC11732987, “Enantioselective OTUD7B fragment discovery through chemoproteomics screening and high-throughput optimisation” (Communications Chemistry, 2025)

Experiments:
Assay in all cases: log2 ratio of Biotin-Ahx-Ub-VS probe labelling (fragment/DMSO); higher = less target engagement (more negative = stronger competition), active = hit call of the paper (q ≤ 0.05, log2 ratio ≤ -1)
Settings in all cases: compound concentration: 200 uM; treatment time: 3 h
[1] = biological target: T1, OTUD6B (UniProt Q8N6M0)
T1 sequence (whole entry): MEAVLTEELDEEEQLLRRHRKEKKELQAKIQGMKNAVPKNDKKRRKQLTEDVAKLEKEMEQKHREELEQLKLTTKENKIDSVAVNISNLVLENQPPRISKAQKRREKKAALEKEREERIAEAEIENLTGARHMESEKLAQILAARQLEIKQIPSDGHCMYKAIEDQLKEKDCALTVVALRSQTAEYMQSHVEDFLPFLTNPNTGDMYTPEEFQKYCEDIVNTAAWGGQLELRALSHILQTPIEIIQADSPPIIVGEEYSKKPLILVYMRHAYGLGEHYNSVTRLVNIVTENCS
Outline: (§1)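 Using Biotin-Ahx-Ub-VS at 0.5 µM final for 1 h, DUBs were labelled in HEK293T lysate (495 µg per sample) that had first been treated in triplicate with fragment at 200 µM or vehicle for 3 h. NeutrAvidin enrichment, LysC and trypsin digestion and diaPASEF LC-MS/MS followed. Spectronaut label-free quantities were global-median-normalised. Values are average log2 fragment/vehicle ratios by unpaired t-test, using proteins with ≥2 unique peptides.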

[2] = biological target: T2, OTUD7B (UniProt Q6GQQ9)
T2 sequence (whole entry): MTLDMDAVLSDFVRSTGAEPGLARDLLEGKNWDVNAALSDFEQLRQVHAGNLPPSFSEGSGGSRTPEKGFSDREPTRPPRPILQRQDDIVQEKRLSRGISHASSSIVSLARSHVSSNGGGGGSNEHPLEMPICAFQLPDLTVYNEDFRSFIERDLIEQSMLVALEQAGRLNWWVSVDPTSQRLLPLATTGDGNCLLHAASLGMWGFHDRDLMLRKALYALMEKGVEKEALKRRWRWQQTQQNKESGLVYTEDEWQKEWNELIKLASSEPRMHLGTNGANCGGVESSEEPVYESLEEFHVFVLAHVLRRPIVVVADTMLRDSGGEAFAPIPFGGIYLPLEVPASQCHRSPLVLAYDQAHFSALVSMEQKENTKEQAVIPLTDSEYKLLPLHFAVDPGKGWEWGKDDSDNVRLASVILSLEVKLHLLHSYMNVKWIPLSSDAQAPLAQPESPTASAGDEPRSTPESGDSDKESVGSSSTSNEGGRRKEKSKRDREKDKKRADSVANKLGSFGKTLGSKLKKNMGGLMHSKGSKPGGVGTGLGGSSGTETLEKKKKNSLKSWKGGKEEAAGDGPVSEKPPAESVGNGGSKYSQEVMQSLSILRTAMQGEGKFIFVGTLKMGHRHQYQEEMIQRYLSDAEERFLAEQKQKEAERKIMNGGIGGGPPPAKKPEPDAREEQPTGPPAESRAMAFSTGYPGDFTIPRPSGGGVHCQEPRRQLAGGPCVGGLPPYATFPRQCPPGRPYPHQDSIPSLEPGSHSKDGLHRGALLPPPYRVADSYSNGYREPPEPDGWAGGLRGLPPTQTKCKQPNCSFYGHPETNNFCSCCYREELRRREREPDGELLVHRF
Outline: as §1

[3] = biological target: PRPF8 (UniProt Q6P2Q9)
Outline: as §1

[4] = biological target: T3, PSMD7 (UniProt P51665)
T3 sequence (whole entry): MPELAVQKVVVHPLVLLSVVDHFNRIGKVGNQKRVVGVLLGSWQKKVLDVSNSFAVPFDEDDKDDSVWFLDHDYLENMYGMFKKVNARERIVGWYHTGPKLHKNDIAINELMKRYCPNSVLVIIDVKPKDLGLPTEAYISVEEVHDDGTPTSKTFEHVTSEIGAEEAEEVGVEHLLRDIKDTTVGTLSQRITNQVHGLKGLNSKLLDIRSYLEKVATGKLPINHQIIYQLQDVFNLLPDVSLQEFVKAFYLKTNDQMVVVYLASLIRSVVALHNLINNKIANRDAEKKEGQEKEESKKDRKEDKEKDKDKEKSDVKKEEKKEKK
Outline: as §1

[5] = biological target: UCHL1 (UniProt P09936)
Sequence of UCHL1 (P09936 whole entry, looked up): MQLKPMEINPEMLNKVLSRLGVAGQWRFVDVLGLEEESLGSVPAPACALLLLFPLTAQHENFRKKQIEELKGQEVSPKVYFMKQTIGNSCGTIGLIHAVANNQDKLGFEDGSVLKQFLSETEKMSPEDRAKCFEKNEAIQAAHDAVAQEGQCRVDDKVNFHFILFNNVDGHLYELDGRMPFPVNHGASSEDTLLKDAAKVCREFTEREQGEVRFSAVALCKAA
Outline: as §1

[6] = biological target: T4, UCHL3 (UniProt P15374)
T4 sequence (whole entry): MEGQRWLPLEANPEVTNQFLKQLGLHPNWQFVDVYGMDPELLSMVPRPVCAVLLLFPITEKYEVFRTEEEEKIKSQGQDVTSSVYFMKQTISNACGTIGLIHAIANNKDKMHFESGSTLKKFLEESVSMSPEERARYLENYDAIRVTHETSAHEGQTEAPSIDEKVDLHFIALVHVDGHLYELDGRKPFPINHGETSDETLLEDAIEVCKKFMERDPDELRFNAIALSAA
Outline: as §1

[7] = biological target: T5, UCHL5 (UniProt Q9Y5K5)
T5 sequence (whole entry): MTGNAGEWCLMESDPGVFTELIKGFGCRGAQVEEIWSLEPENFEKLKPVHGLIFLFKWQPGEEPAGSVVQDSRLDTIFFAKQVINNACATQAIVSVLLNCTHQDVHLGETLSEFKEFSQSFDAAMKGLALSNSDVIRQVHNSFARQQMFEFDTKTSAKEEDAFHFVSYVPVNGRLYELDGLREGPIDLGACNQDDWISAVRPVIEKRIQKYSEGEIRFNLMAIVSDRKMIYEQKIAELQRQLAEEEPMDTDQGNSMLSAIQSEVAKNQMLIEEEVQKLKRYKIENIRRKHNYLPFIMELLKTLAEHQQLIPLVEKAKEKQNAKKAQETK
Outline: as §1

[8] = biological target: USP10 (UniProt Q14694)
Sequence of USP10 (Q14694 whole entry): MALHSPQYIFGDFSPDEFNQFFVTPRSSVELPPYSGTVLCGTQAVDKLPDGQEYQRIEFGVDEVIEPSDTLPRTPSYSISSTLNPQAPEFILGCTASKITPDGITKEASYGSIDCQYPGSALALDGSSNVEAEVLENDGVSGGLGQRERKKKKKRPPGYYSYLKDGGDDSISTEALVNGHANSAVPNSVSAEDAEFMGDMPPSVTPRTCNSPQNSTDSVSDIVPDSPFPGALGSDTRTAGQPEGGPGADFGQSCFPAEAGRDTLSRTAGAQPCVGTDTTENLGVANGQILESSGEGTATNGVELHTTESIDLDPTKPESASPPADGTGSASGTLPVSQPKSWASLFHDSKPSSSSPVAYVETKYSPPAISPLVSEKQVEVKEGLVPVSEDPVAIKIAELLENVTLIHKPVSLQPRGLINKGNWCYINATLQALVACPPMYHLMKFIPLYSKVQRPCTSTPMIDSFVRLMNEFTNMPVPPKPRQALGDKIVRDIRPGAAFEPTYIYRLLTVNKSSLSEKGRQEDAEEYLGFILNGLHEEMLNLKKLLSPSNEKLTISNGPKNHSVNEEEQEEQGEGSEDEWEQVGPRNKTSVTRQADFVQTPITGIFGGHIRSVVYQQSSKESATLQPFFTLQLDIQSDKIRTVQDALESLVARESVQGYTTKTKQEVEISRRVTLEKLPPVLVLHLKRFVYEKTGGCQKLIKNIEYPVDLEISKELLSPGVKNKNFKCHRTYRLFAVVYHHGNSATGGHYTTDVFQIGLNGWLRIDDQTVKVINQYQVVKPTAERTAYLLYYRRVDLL
Outline: as §1

[9] = biological target: T6, USP15 (UniProt Q9Y4E8)
T6 sequence (whole entry): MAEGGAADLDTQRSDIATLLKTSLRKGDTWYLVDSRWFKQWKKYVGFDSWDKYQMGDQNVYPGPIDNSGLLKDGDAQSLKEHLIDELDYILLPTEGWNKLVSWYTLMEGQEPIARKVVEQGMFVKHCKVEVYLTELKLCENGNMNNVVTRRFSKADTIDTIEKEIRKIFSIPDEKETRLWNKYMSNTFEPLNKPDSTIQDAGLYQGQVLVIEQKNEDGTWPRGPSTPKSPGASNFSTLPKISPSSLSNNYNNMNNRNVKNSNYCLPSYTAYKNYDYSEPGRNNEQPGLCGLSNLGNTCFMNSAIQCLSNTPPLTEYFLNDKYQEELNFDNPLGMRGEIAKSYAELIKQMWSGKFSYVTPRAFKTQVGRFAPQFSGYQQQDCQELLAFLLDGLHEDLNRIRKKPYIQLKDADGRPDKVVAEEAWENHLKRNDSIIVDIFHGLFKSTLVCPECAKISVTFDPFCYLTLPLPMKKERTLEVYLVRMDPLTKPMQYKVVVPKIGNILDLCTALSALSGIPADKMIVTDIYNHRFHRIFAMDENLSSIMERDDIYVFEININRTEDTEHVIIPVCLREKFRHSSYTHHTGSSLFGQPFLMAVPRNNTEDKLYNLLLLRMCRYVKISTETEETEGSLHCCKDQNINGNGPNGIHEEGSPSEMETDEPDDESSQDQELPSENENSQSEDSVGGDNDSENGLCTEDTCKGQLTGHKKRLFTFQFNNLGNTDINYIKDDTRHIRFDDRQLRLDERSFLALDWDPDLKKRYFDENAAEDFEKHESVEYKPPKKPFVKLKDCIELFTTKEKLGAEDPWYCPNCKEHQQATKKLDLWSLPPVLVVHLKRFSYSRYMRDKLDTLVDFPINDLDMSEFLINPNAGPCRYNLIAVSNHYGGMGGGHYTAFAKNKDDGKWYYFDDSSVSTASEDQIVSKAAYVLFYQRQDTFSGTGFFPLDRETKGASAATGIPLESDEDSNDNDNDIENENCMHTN
Outline: as §1

[10] = biological target: USP16 (UniProt Q9Y5T5)
Sequence of USP16 (Q9Y5T5 whole entry, looked up): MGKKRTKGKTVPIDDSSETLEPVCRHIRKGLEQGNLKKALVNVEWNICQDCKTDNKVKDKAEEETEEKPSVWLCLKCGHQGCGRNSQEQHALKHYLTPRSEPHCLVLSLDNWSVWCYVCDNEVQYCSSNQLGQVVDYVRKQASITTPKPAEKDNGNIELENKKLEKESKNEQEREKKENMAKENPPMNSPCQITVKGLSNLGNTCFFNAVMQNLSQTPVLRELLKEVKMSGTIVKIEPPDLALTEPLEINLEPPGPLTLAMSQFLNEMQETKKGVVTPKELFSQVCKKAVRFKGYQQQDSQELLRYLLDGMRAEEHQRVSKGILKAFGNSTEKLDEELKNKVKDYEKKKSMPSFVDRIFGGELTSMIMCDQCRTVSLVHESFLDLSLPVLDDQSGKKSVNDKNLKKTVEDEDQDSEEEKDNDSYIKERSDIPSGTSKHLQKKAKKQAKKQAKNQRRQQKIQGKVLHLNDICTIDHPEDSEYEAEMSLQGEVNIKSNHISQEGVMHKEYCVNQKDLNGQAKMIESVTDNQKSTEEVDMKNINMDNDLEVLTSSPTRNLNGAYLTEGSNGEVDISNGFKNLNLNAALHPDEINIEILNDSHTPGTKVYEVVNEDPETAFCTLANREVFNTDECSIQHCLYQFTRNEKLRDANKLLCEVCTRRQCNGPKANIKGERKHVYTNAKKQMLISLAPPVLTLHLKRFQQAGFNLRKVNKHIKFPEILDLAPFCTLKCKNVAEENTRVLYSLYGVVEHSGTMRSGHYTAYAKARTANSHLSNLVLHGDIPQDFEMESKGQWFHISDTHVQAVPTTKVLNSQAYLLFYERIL
Outline: as §1

Measured: log2 ratio of Biotin-Ahx-Ub-VS probe labelling

CC1CCc2onc(CNC(=O)CCl)c2C1 (stereo not given)
active: [5] -1.33
inactive: [1] -0.0903 | [2] -0.588 | [3] -0.225 | [4] -0.0595 | [6] 0.123 | [7] -0.175 | [8] -0.0579 | [9] -0.0914 | [10] 0.406
